Only some compounds are listed: those with a hit (about 2.4% of all), similar ones and a draw of the others.
POLH inh: qHTS for Inhibitors of Polymerase Eta. Potency, µM (titrated, usually from 114 µM), inactives show at the highest dose activity change, negative = inhibition, hits mostly inhibitors. AID 588591, 2011. recombinant Pol eta, fluorescent DNA replication assay. hit rate 1.2% among 390,000. DNA polymerase eta (Homo sapiens), Q9Y253; note: % is set by controls: 0 for no effect and ±100 for the full control effect
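Pol eta (10 nM) was preincubated with compounds for 15 min at room temperature, after which fluorescent replication substrate (50 nM final) was added to start the reaction. Fluorescence was read kinetically at 0 and 10 min.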
WRN helicase inh: qHTS for Inhibitors of WRN Helicase. Bifunctional 3'-5' exonuclease/ATP-dependent helicase WRN (Homo sapiens), Q14191. WRN helicase unwinding, fluorescent forked duplex, kinetic. Potency, µM (doses to about 114 µM), inactives show top-dose activity change, negative = inhibition, usual class: inhibitors. hit rate 0.46% among 360,000. AID 651768, 2012; note: % is set by controls: 0 for no effect and ±100 for the full control effect; nearly all actives have a fitted effect of over 55% in size
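Primary qHTS, 1536-well format. 20 nM WRN + compound, 15 min RT; start with 100 nM forked fluorophore/quencher duplex, 2 mM ATP (final); kinetic read ex 525/em 598 nm.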
Pol iota inh: qHTS for Inhibitors of Polymerase Iota; DNA polymerase iota (Homo sapiens), Q9UNA4; Pol iota fluorescent replication assay, 10 min; Potency, µM (titrated, usually from 115 µM), without a hit: at the top dose activity, negative = inhibition, actives largely listed as inhibitors; hit rate 1% among 390,000; AID 588590, 2011
Target sequence (Q9UNA4 whole entry, looked up): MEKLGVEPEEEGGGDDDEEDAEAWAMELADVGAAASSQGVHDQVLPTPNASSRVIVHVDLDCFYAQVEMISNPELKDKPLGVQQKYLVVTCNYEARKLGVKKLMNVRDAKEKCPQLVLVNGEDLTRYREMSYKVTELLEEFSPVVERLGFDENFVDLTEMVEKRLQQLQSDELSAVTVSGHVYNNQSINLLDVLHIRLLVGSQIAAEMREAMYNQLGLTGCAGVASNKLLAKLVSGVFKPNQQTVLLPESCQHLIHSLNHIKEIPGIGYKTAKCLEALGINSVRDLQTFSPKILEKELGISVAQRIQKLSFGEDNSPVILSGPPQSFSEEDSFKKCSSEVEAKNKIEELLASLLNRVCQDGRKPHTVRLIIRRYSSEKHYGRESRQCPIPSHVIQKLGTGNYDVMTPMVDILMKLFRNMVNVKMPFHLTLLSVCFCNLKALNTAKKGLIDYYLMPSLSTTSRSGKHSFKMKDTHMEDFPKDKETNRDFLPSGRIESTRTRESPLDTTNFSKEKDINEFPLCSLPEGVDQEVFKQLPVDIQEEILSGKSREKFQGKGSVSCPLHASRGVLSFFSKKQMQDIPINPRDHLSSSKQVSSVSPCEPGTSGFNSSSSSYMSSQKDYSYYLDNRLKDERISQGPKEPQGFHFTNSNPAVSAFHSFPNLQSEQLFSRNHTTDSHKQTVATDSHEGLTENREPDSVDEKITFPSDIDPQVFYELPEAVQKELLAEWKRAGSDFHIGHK
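Fluorescent replication assay read twice, at 0 min and 10 min after adding 50 nM (final) substrate. Enzyme (10 nM) and compounds were first incubated 15 min at room temperature; enzyme-free buffer wells were negative controls.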
Pol beta inh: qHTS Assay for Inhibitors of DNA Polymerase Beta. P06746. Pol beta primer extension/strand displacement, fluorescence kinetic. Potency, µM (titrated, usually from 114 µM), for the others: top-dose activity change, negative = inhibition, hits mostly inhibitors. hit rate 1.3% among 340,000. AID 485314, 2010; note: % is set by controls: 0 for no effect and ±100 for the full control effect
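Values derive from four-parameter Hill fits of normalized kinetic data: reads at 0 and 10 min following addition of 50 nM substrate to 10 nM Pol beta preincubated 15 min with compound.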
Pol kappa inh: qHTS for Inhibitors of Polymerase Kappa | hit rate 0.53% among 400,000 | Potency, µM (doses to about 107 µM), for the others: at the highest dose activity, negative = inhibition, hits mostly inhibitors | purified Pol kappa, fluorescent DNA synthesis assay, 10 min; note: % is set by controls: 0 for no effect and ±100 for the full control effect
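Inhibition of 10 nM Pol kappa is measured by a fluorescent read-out at 0 and 10 min following addition of 50 nM substrate (final), with a 15-min room-temperature compound preincubation.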
FEN1 inh: qHTS Assay for the Inhibitors of Human Flap endonuclease 1 (FEN1) | P39748 | Potency, µM (top dose mostly 114 µM), for the others: at the highest dose activity change, negative = inhibition, hits mostly inhibitors | AID 588795, 2011 | Recombinant FEN1 flap cleavage, fluorescence, 15 min | hit rate 0.35% among 390,000; note: % is set by controls: 0 for no effect and ±100 for the full control effect; nearly all actives have a fitted effect of over 65% in size
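With each library titrated from low to high concentration, compounds met 10 nM FEN1 for 15 min at room temperature before 50 nM substrate was added; readings at 0 and 15 min fed four-parameter Hill curve fits.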
* marks the source's active call; other numbers are inactive results; ? = inconclusive; nt = no result shown; ! = repeats disagree; [ ] = another dose, or the depositor's remark. Calls come from the whole dose curve; as a rule, active = well fitted curve in the direction sought with a large enough effect; inconclusive = small, poorly fitted or top-dose-only effect, or another doubt; inactive = no such curve, though single readings can be large; an effect the other way counts as inactive or inconclusive. Potency is the fitted concentration of half-maximal effect.

SMILES | POLH inh | WRN helicase inh | Pol iota inh | Pol beta inh | Pol kappa inh | FEN1 inh
CN(C)c1ccc(-c2cncnc2NCc2cccnc2)cc1 | nt | nt | nt | nt | 5%[60.1 µM] | nt
CC1(C)CC[C@]2(C(=O)n3ccnc3)CC[C@]3(C)[C@H](C(=O)C=C4[C@@]5(C)C=C(C#N)C(=O)C(C)(C)[C@@H]5CC[C@]43C)[C@@H]2C1 | 3.5µM* | ? | 14µM* | nt | -10% | ?
Cc1ccc(/C=N/NC(=O)c2ccc(Cn3cc([N+](=O)[O-])cn3)o2)cc1 | -2% | 3% | 16% | -23% | -11% | 1%
COc1ccc(N2CCN(C(=O)C(=O)c3ccc(F)cc3)CC2)cc1 | nt | -7% | nt | nt | nt | nt
OC[C@H]1O[C@@H](Oc2cc(O)cc(/C=C/c3ccc(O)cc3)c2)[C@H](O)[C@@H](O)[C@@H]1O | nt | nt | nt | 20µM* | nt | nt
CCOC(=O)C1CCN(c2cc3c(cc2NC(=O)c2ccc(OC)c(OC)c2)n(C)c(=O)n3C)CC1 | 50µM* | -15%[11.6 µM] | 30% | 61% | -8% | -20%
COc1cccc(CNC(=O)c2ccc3c(=O)n4nc(Nc5ccccc5)sc4nc3c2)c1 | ? | nt | 11% | -18% | 1%[60.1 µM] | 1%
CC(=O)Nc1cccc(NC(=O)C2CCCO2)c1 (configuration not stated) | -7% | 19% | nt | nt | nt | nt
O=C(NCCc1ccccc1)C(=O)NCC(c1cccnc1)N1CCN(c2ccccc2)CC1 (configuration not stated) | -10% | nt | 16% | 24% | -18% | -1%
Cn1nc(-c2ccc(Cl)cc2)c2cc(C(=O)NCCCN3CCCC3)sc21 | 9% | 59% | ? | 50µM* | -25% | 32µM*
COc1ccc(-c2[nH]c(-c3ccc(O)cc3)nc2-c2ccccc2)cc1 | -15% | nt | 1% | 6% | -22% | -16%
CCOc1ccccc1C(O)C1=CC(=O)c2ccccc2C1=O (configuration not stated) | 3.2µM* | ? | 6.3µM* | nt | ? | -11%
Cc1ccc(-c2csc(NC(=O)c3ccc(Br)cc3)c2C(=O)O)cc1 | 50µM* | -18% | 24% | 20% | 1% | 11%
O=C(O)c1cc(N/N=C/c2ccc3c(c2)OCO3)ccc1Cl | -5% | -22%[57.1 µM] | 21% | 33% | -15% | -7%
CCn1c(=S)[nH]c2c(=O)n(C)c(=O)n(C)c21 | -2% | 50µM* | ? | nt | -8% | 2%
COc1cc2c(cc1OC)C(c1ccc(N)cc1)=NNC(=O)C2 | nt | nt | nt | nt | -5%[19.4 µM] | nt
O=C(CSc1n[nH]c(-c2ccccc2)n1)NC(=O)NCc1ccco1 | ? | -21%[57.1 µM] | 45µM* | 35µM* | ? | -1%
COc1cccc(-n2c(SCC(=O)Nc3cc(C)ccc3C)nc3c(oc4ccccc43)c2=O)c1 | -18% | nt | 42% | 0% | -20% | -6%
CN(CCc1ccccc1)C(=O)c1ccc(NC(=O)Cc2ccc(NC(=O)C3CCCN(C(=O)CCc4ccccc4)C3)cc2)cc1 (configuration not stated) | -23% | 5% | 52% | nt | -1% | 10%
O=C(NCc1cccnc1)c1cc(C(=O)NCc2cccnc2)cc([N+](=O)[O-])c1 | -15% | 10% | nt | nt | nt | nt
O=C(O)/C=C/C(=O)Nc1ccc(Oc2ccc(NC(=O)/C=C/C(=O)O)cc2)cc1 | nt | nt | nt | 40µM* | nt | nt
CCNc1nc(N2CCCN(C)CC2)nc2cc(OC)c(OC)cc12 | nt | nt | 0% | nt | -1% | ?
COc1ccc(-n2ncc3c(N4CCC(C(N)=O)CC4)ncnc32)cc1 | -23% | 9% | 1% | ? | -11% | -6%
C[C@]12CCC(=O)C=C1CC[C@@H]1[C@@H]2[C@@H](O)C[C@@]2(C)[C@H]1CC[C@]2(O)C(=O)COP(=O)(O)O | nt | nt | nt | nt | -6%[19.4 µM] | nt
CN1/C(=C/C=C(C#N)C#N)C=Cc2ccccc21 | -2% | 43%[11.6 µM] | 79µM* | -4% | 2% | 13%
SMILES | POLH inh | WRN helicase inh | Pol iota inh | Pol beta inh | Pol kappa inh | FEN1 inh
CN1/C(=C/C(=O)COC(=O)CN2C(=O)C3CC=CCC3C2=O)C(C)(C)c2ccccc21 (configuration not stated) | -11% | 0% | -20% | nt | -15% | -24%
Cc1ccccc1NC(=O)Cc1nc(COC(=O)c2ccc(NC(N)=O)cc2)cs1 | ? | -6% | 36% | nt | -10% | 9%
COc1ccc(C2Nc3cccc4cccc(c34)N2)cc1Br | -13% | ? | 62% | -2% | -2% | -13%
CC(C)CCNC(=O)C1CCN(S(=O)(=O)c2ccc3c(c2)CC(C)N3C(=O)C2CCC2)CC1 (configuration not stated) | -10% | -6% | -2% | 56µM* | 3% | -14%
CCCCNC1=CC(=O)C(NCCCC)=CC1=O | -26% | -3% | 32µM* | nt | -2% | 9%
Cc1cc(C)nc(SCc2ccc(C(=O)N/N=C/c3ccco3)cc2)n1 | -4% | 7% | 100% | 14µM* | -3% | -1%
CCC1S/C(=N/S(=O)(=O)c2ccc(N)cc2)NC1=O (configuration not stated) | -14% | -13% | 70% | nt | -17% | 6%
COc1cc2c(cc1O)CCC1C2CC[C@@]2(C)C1CC[C@@H]2O (some centres not stated) | nt | nt | nt | nt | -9%[19.4 µM] | nt
COc1ccc(CN(C)CC(=O)Nc2c(C)cccc2C)c(OC)c1 | 1% | 2% | 118% | 1% | -9% | 1%
CCCCCN1CC(O)=C(c2nc3ccccc3[nH]2)C1=N | 6% | 6% | 67% | 32µM* | -8% | 1%
CC(=O)c1c(C)nc(-c2ccc(Cl)cc2)nc1N=CN(C)C | -15% | 6% | -1% | 35µM* | -16% | -4%
COCc1cc(C)nc2sc3c(=O)n(-c4ccccc4C(F)(F)F)nnc3c12 | 4% | nt | 5% | 77% | -5%[60.1 µM] | -11%
COc1cc2c(NC3CCN(C)CC3)nc(N3CCCCC3)nc2cc1OCCCN(C)C | nt | nt | 40µM* | nt | ? | 25µM*
O=C(OCC(=O)N1CCN(C(=O)c2ccco2)CC1)c1ccc(S(=O)(=O)N2CCCCC2)cc1 | -4% | -15% | 14% | ? | -9% | 1%
N#Cc1ccsc1NC(=O)CSc1nncs1 | 40µM* | -11% | ? | nt | -27% | -5%
O=C1C=CC(=O)N1CCCCCCN1C(=O)C=CC1=O | ? | 20µM* | -37% | 0% | -16% | -16%

Screens as filed in PubChem BioAssay.
